Hits are enriched below; roughly 2.8% of the tested compounds scored in any of these assays.
SNCA expr inhib: SNCA gene expression inhibition; HEK-293 SNCA-luciferase knock-in, luminescence, 24 h; Potency, µM (titrated, usually from 57.2 µM), for inactives: at the highest dose activity change, negative = inhibition, hits mostly inhibitors; hit rate 0.17% among 140,000;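 also: potency is read from the fitted curve at half-maximal effect; plate controls were DMSO cells for no effect and cell-free wells for full effect; nearly all actives have a fitted effect of over 45% in size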
KDM5B inhibitor: KDM5B demethylase inhibition; AID 1347165; Q9UGL1; hit rate 2.6% among 220,000; Potency, µM (series often up to 57.7 µM), most hits filed as inhibitors; KDM5B demethylase, FDH-coupled NADH fluorescence (FDH is formaldehyde dehydrogenase); also: potency is read from the fitted curve at half-maximal effect; 0% is about no effect; nearly all actives have a fitted effect of over 70% in size
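qHTS format, multiple compound concentrations. Buffer 50 mM HEPES pH 7.5/0.01% Tween-20; 200 nM KDM5BΔAP final; 10 min compound preincubation; substrate-mix levels 12.5 µM peptide, 25 µM α-KG, 0.25 mM NAD⁺; 30 min RT; ΔRFU.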
HEK293 viab: counter-screen for SNCA expression inhibitors: cell viability; hit rate 0.12% among 150,000; HEK-293-SNCA-luc viability, GF-AFC fluorescence, 24 h; Potency, µM (highest dose often 57.1 µM), without a hit: at the highest dose activity change, negative = cytotoxicity, most hits filed as cytotoxic;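 also: potency is read from the fitted curve at half-maximal effect; 0% = DMSO-treated cells and -100% = medium-only wells without cells; nearly all actives have a fitted effect of over 30% in size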
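HEK-293-SNCA-luc cells (1500/well) plated 24 h, then exposed 24 h to a dilution series; GF-AFC added 30 min at 37C, fluorescence 405/540 nm; normalised to medium-only and DMSO wells, Hill fit.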
IP6K1 inhibitor: IP6K1 kinase inhibition; IP6K1 kinase, ADP-Glo luminescence, 2 h; active compounds read low; activity change, % (series mostly up to about 58 µM); hit rate 0.81% among 140,000; AID 1645851; in the data active = activity change below about -25%; also: % is scaled to controls: 0 for no effect and ±100 for the full control effect
Target sequence (Q92551 whole entry, looked up): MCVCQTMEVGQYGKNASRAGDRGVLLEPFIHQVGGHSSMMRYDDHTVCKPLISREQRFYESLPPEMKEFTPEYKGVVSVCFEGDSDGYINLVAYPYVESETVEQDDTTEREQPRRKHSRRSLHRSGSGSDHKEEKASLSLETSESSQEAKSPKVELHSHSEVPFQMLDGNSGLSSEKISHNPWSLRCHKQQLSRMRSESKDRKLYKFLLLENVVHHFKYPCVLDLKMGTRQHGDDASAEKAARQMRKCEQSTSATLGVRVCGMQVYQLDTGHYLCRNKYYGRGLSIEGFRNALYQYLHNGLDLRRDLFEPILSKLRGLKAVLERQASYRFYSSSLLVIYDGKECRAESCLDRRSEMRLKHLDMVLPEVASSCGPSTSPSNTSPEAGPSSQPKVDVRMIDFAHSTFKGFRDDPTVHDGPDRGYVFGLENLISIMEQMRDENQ
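ADP-Glo luminescence measures ADP made by human IP6K1 during a 2 h RT reaction with ATP/IP6 (mix at 1.3 mM/130 uM); top library doses 57.5 and 19.1 uM final.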
An asterisk follows results filed as active; i = inactive; ? = inconclusive; · = no result given; [ ] = another dose, or the depositor's remark. Unless noted, calls follow the shape of the dose curve; as a rule, active = well fitted curve in the direction sought with a large enough effect; inconclusive = small, poorly fitted or top-dose-only effect, or another doubt; inactive = no such curve, though single readings can be large; an effect the other way counts as inactive or inconclusive.

SMILES	SNCA expr inhib	KDM5B inhibitor	HEK293 viab	IP6K1 inhibitor
Cc1cn2nc(-c3nc(C4CCCN(C(=O)Cc5ccsc5)C4)no3)cc2c(=O)[nH]1 (stereo not drawn)	0%	i	-4%	5
COc1cccc(-c2ccccc2NC(=O)C2CCN(Cc3cc(OC)ccc3O)CC2)c1	-30%	16µM*	-30%	19
Cc1cc2c(cc1C(=O)N[C@H](c1ccccn1)C1CC(O)C1)OCCO2 (stereo partly drawn)	4%	i	4%	3
O=S(=O)(NCCc1cn2ccccc2n1)c1ccccc1C(F)(F)F	·	i	·	·
O=C(Cc1c[nH]c2ncc(-c3ccc(F)cc3)cc12)NCc1cccnc1	0%[87.6 µM]	28µM*	-3%[87.6 µM]	-18
O=C(Cc1ccc2c(c1)OCO2)N1CCNc2cnc(Nc3cccc(F)c3)nc2C1	-23%[87.6 µM]	32µM*	-16%[87.6 µM]	-23
CS(=O)(=O)N1CCc2ccc(C(=O)NCCN3CCc4ccccc4C3)cc21	25%	28µM*	0%	-4
CC(C)(C)CC(=O)N1CCN2C(=O)c3cc(-c4ccccc4)ccc3NC(=O)[C@H]2C1	-25%[87.6 µM]	32µM*	-4%[87.6 µM]	2
Cc1nn(-c2ccccc2)c2c1C(C1CC1)N(CC1CN(C(=O)c3cccc(Cl)c3)C1)C2=O (stereo not drawn)	·	·	·	8
C=C1C(=O)O[C@@H]2[C@H]1CC(=O)[C@H](C)[C@@](O)(C(=O)/C=C/C)[C@H]2OC(=O)C(C)CC (stereo partly drawn)	·	·	9.3µM*	-2
Cc1nc(CN2C[C@H](C(=O)Nc3cccc(F)c3)C[C@@H]2c2ccc(F)cc2)cs1	-28%[87.6 µM]	?	-21%[87.6 µM]	-4
CC(C)c1noc(-c2ccn3c(CNC(=O)c4ccco4)nnc3c2)n1	-19%	28µM*	-20%	3
COc1ccccc1-c1cccc(CN2CCC(NC(=O)c3ccc(F)cc3)CC2)c1	-21%	·	-6%	13
Cc1c(-c2ccc(F)cc2)[nH]c2ccc(CNC(=O)c3cnn(C)c3)cc12	-17%	32µM*	-13%	-9
CCOc1ccc(NC(=O)CSC2=Nc3ccccc3C3=NC(CC(=O)NCc4ccco4)C(=O)N23)cc1 (stereo not drawn)	-11%	?	8%	2
Cc1[nH]c2ccc(Br)cc2c1C(=O)CCl	·	i	·	·
COc1ccc(-c2nccc3c(=O)cc(-c4cccnc4)oc23)cc1OC	15%[87.6 µM]	i	-15%[87.6 µM]	-16
O=C(NC1C=CS(=O)(=O)C1)c1ccc2nc(-c3ccc(F)cc3)cn2c1 (stereo not drawn)	73%	25µM*	-23%	1
Cc1cn2nc(C(=O)N3CCN(c4ccccc4)CC3)cc2c(N(C)Cc2ccccc2)n1	-5%	25µM*	4%	8
Cc1noc(C)c1-c1cnc(Nc2ccc(F)c(Cl)c2)c2c1CCO2	31%[87.6 µM]	18µM*	-24%[87.6 µM]	19
CNc1ccc(C(=O)N2CCC(CCn3cccn3)CC2)cn1	-10%	22µM*	-7%	-7
CS(=O)(=O)N1CCC(OC2CCN(C(=O)NCc3ccco3)CC2)CC1	-1%	i	-5%	12
Cc1cc(C)cc(NC(=O)C2CCCCC2)c1	·	i	·	·
c1cncc(CN2CCc3c(sc4ncnc(N5CCOCC5)c34)C2)c1	-26%	?	-7%	-4
COc1ccc(-c2cccc(C(=O)NCc3ccccc3Cl)c2)nn1	·	·	·	12
SMILES	SNCA expr inhib	KDM5B inhibitor	HEK293 viab	IP6K1 inhibitor
Cc1nn(-c2ccc(C(C)(C)C)cc2)c(C)c1[C@@H]1C=C[C@@H](NC(=O)c2ccc(N(C)C)cc2)C1	-8%	?	-26%	7
COc1ccccc1Nc1nc(N)c(C(=O)c2cc(C)c(C)cc2C)s1	·	i	·	·
O[C@]1(c2ccccc2)CCN(Cc2ccncc2)C[C@H]1N1CCCC1	12%	6.3µM*	-18%	21
O=C1c2cc(N3CCOCC3)nc(-c3cnc4[nH]ccc4c3)c2CN1CC(F)(F)F	-2%[87.6 µM]	32µM*	-4%[87.6 µM]	21
COc1ccc(C2Cn3nnc(-c4noc(-c5cc(F)ccc5F)n4)c3CO2)cc1 (stereo not drawn)	34%	18µM*	?	11
Cc1nnnn1CC(=O)NCc1cccnc1N(C)CCc1ccccn1	-10%	i	5%	12
COc1ccc(-c2cc(-c3cccnc3)cn3cncc23)cc1	-6%[87.6 µM]	40µM*	-18%[87.6 µM]	0
O=C(O)C1CN(c2nccc(N3CCC(O)CC3)n2)CCN1 (stereo not drawn)	?	?	-4%	3
CCc1ccc2oc(C(=O)NCC(c3ccco3)N(C)C)cc(=O)c2c1 (stereo not drawn)	·	i	·	·
O=C(NCc1cccs1)c1ccc2c(c1)n(Cc1cccc(F)c1)c(=O)c1ccnn12	-20%	28µM*	-16%	-9
COc1ccc(OC)c(CCNC(=O)NCc2noc3ccccc23)c1	·	i	·	·
COc1ccc(N2CC(c3noc(-c4ccc(OC)cc4OC)n3)CC2=O)cc1 (stereo not drawn)	6%	i	-1%	-7
CCOCC(=O)Nc1nn(-c2ccc(F)cc2)c2cccc(N3CCOC3=O)c12	40%	25µM*	2%	3
CC(=O)Nc1ccc(NC(=O)c2cnn(-c3ccccc3F)c2C)cc1C	·	i	·	·
C=CCNC(=S)NNC(=O)Nc1ccccc1	·	i	·	·
O=C(c1ccccc1Cl)N1CCN(c2nc3ncccc3o2)CC1	17%	20µM*	-5%	6
Cc1cc(CNC(=O)c2cc(-c3ccc(CO)cc3)cc3c2OCCN3C)no1	-17%[87.6 µM]	32µM*	1%[87.6 µM]	-15
O=C(N[C@H](Cc1ccccc1)C1CC(O)C1)c1cnn(Cc2ccccc2)c1 (stereo partly drawn)	32%	i	4%	-9
CC(C)c1noc(-c2cccn3c(CNC(=O)c4ccccn4)nnc23)n1	?	25µM*	-10%	14
Cn1cc(-c2cn(C)c(=O)n3cc(CNc4ccccc4)nc23)cn1	63%[87.6 µM]	i	-1%[87.6 µM]	-8
COc1ccc(CCNC(=O)c2c(C)noc2-c2ccc3c(c2)OCO3)cc1OC	11%	28µM*	-1%	-2
Cc1nc(N2CCCCC2)ncc1C(=O)N[C@H]1[C@H]2CCO[C@H]2[C@@H]1N(C)C	-28%	22µM*	10%	12
Cc1ccc(-c2cc(C(=O)N3CCC(c4cc(CC(=O)O)[nH]n4)CC3)n[nH]2)o1	3%	25µM*	-3%	14
Cn1ncc2c(C(=O)NCc3ccc(F)cc3)cc(-c3ccccc3C(F)(F)F)nc21	·	·	·	3
CCOc1ccccc1C(=O)NC(C)C(=O)N1CCN(c2ccccn2)CC1 (stereo not drawn)	?	22µM*	8%	1
SMILES	SNCA expr inhib	KDM5B inhibitor	HEK293 viab	IP6K1 inhibitor
Cc1ccc2c(C(=O)O)cc(NC(=O)C3CCC3)cc2n1	-13%	22µM*	15%	-3
COc1ccc(-c2ccc(C(=O)N3Cc4[nH]cnc4CC3C(=O)O)o2)cc1 (stereo not drawn)	19%	28µM*	9%	-5
NC(=O)CCN(C(=O)c1ccc(C(F)(F)F)cc1)c1ccc(F)cc1	·	i	·	·
Cc1ccc(-c2ccc3nnc(CNC(=O)CSc4ccncc4)n3n2)cc1	4%	28µM*	0%	-11
O=C(c1ccsc1)N1CCCC2(C1)Nc1cccnc1NC2=NCc1ccccc1 (stereo not drawn)	22%	28µM*	-1%	0
CCNC(=O)[C@@H]1C[C@H](N)CN1C(=O)c1ccc(NC(C)=O)cc1C	10%	i	-7%	-19
CC1CC(C)(C)C(CNC(=O)CCl)C1NC(=O)CCl (stereo not drawn)	·	i	·	·

High-throughput results (PubChem BioAssay)
